Results from PubChem BioAssay.
The source made the active and inactive calls.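 Rule for the calls: active = fluorescence ratio normalized to control raised more than 50% in primary screen plus both repeat runs; inactive = the rest.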

What follows are compounds tested on TRPC4 beta (transient receptor potential cation channel C4), mouse (assay: TRPC4 cation channel opening, retest – cell-based, Fluo4 calcium, HEK293 TRPC4beta/mu-opioid, duplicates, 10 µM, confirmation (AID 2426)). Conditions: Fluo4 calcium fluorescence, at 10 µM.

outcome, inactive:
CCCc1nc2oc3c(NCCCN(C)C)ncnc3c2c2c1CCCC2
O=C(/C=C/c1ccc(Cl)cc1)N(Cc1ccccc1)C1CCS(=O)(=O)C1 (centres undefined)
COc1ccc(NS(=O)(=O)c2ccc3ccccc3c2)c2ncccc12
CN(C)S(=O)(=O)N1CCC(CCCC2CCN(S(=O)(=O)N(C)C)CC2)CC1
COc1cc(C2(c3ccc(O)c(OC)c3)C(=O)Nc3c(C)cc(Br)cc32)ccc1O
COC(=O)C(CC(=O)Nc1cc(C)ccc1C)Nc1ccccc1OC (centres undefined)
CC(C)CCc1noc(CN2CCN(c3ccc(Cl)cn3)CC2)n1
Cc1cc(OCCN2CCCC2)ccc1[N+](=O)[O-]
CSc1ccc(S(=O)(=O)NCC(=O)OCC(=O)N(C)Cc2ccccc2)cc1[N+](=O)[O-]
O=C(COC(=O)c1ccccc1C(=O)N1CCN(c2ccccc2)CC1)Nc1ccc(F)cc1
CCCCCCCCCC[n+]1cccc2c3ccccc3ccc21
Cc1nn(-c2cc(C(F)(F)F)ccc2Cl)c2nc(C(Cl)(Cl)Cl)[nH]c(=O)c12
Cc1cc2oc(C(=O)N(Cc3cccs3)C3CCS(=O)(=O)C3)cc(=O)c2cc1Cl (centres undefined)
CN(C)CCCN(C(=O)CCc1ccccc1)c1nc2ccc(F)cc2s1
Cc1ccc(C(=O)O)cc1N=Cc1cc(Br)cc(Br)c1O
N=c1c2c3c(sc2ncn1Cc1ccccc1)CCCC3
Cn1c2ccccc2c(=O)c2c(=O)n(-c3ccccc3)c(-c3ccc(C(C)(C)C)cc3)nc21
CCCNc1nc2ccccc2n2c(C)nnc12
CC(C)NS(=O)(=O)c1ccc(NC(=O)C(C)Oc2ccc(C(=O)c3ccccc3)cc2)cc1 (centres undefined)
O=C1C=CC(=O)N1CCNc1ncc(C(F)(F)F)cc1Cl
CCN1CCN(c2ccc(S(=O)(=O)N3CCCCC3)cc2NC(=O)c2cccc(F)c2)CC1
CCn1c2ccc(F)cc2c2nnc(NN)nc21
CCCN1Cc2cccc(C(=O)N3CCN(c4cc(Cl)ccc4C)CC3)c2C1=O
Cc1ccc2c(c1)C1CN(C)CCC1N2C(=S)NC(=O)c1ccc(Br)cc1 (centres undefined)
CCCCN(CC)CCCNC(=O)c1cc2cc3ccc(C)cc3nc2o1
COc1cc(NC(=O)CSc2ncnc3sc4c(c23)CCC(C)C4)c(C(=O)O)cc1OC (centres undefined)
CN(CCCNC(=O)CCCOc1cc(=O)n(C)c2ccccc12)Cc1ccccc1
O=S(=O)(NCC1NCCc2ccccc21)c1ccccc1 (centres undefined)
Cc1cc(C)c2c(=O)n(CC(=O)Nc3cccc(Cl)c3C)sc2n1
O=C(Nc1ccnn1C1CCN(Cc2cc3ccccc3[nH]2)CC1)C1CCOC1 (centres undefined)
CC(Oc1ccc(Cl)cc1Cl)C(=O)N(C)c1ccccc1 (centres undefined)
O=C(C1=C[C@H](c2ccc(C(F)(F)F)cc2)C[C@H](OCCCCO)O1)N1CCOCC1
O=C(O)CCCN1C(=O)/C(=C\c2ccc(-c3nc4ccccc4s3)o2)SC1=S
O=c1c2ccccc2nc(COc2ccccc2)n1/N=C/c1cc([N+](=O)[O-])ccc1O
O=C(CCN1CCN(Cc2ccccc2)CC1)Nc1cccc(Br)c1
O=C(NC1CCCC1)c1cc2ccccc2o1
Cc1cc(/C=N/NC(=O)c2cccc([N+](=O)[O-])c2)c(C)n1-c1ccc(Cl)cc1Cl
CCN(CC)c1ncnc2sc3c(c12)CCC3
CC(=O)c1nn(-c2cccc(Br)c2)cc1C(=O)c1cccc2ccccc12
